# ADAM10 inh: inhibitors of human ADAM10; O14672; inhibition, % at 7 µM; recombinant ADAM10, EDANS/DABCYL FRET peptide cleavage, 3 h; actives 0.62% (n = 370,000);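 active = inhibition above a per-campaign cutoff equal to the mean of compounds falling between control-based bounds plus 3 SD, cut at about 20% in these data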;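 note: 0% = DMSO wells while the 100% control is not disclosed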
# Target sequence (O14672 214-748 limits assumed): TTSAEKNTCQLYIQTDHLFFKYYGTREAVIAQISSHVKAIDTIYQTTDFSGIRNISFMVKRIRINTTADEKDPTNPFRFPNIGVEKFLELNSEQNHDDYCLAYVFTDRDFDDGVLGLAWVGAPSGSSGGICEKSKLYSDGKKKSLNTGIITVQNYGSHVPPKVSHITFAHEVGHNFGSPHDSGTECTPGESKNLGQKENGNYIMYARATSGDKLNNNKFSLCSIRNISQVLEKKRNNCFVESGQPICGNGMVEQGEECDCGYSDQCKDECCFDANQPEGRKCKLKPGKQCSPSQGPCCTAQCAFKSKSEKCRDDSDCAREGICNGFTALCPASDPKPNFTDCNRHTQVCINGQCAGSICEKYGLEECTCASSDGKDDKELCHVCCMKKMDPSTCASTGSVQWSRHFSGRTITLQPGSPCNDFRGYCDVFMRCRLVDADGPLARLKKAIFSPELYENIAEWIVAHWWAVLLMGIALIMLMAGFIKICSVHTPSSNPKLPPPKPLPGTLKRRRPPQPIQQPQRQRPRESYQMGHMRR
# ADAM17 inh: ADAM17 inhibition, QFRET primary screen; recombinant ADAM17, EDANS/DABCYL FRET peptide cleavage; inhibition, % at 6.95 µM; actives 0.83% (n = 370,000);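 active = inhibition above the mean of compounds lying between control limits plus 3 SD, set per campaign, cut at about 8.5% in these data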;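 note: 0% = DMSO-only wells as the low control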
# KLK7 zymogen act: proKLK7 (human) activation, primary screen; purified proKLK7, EDANS-DABCYL substrate fluorescence; 100% is mature enzyme control, 0% vehicle; activation, % at 7 µM; actives 0.9% (n = 370,000); P49862;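 active = activation above the mean of all tested compounds plus 3 SD, computed per campaign excluding outliers beyond control limits, cut at about 13% in these data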
# MPTP block: blocks calcium-induced mitochondrial swelling | isolated mouse mitochondria, Ca2+ swelling absorbance, 30 min | inhibition, % at 10 µM | actives 1.4% (n = 360,000);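 active = inhibition of 50% or more, scaled per plate between neutral and stimulator controls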;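 note: 0% = DMSO wells given calcium and 100% = 1 mM EGTA wells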
# rCAG binder: binds r(CAG) RNA repeats | r(CAG) RNA repeat, TO-PRO-1 dye displacement fluorescence | inhibition, % at 3 µM | actives 1.3% (n = 370,000) | AID 651821;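 active = inhibition above the plate cutoff, the mean of all test compounds on that plate plus 3 SD, cut at about 35% in these data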;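 note: 0% = DMSO alone and 100% = 100 µM mitoxantrone as full dye displacement; higher means more dye released from RNA so lower well fluorescence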
# DSG3 Ab inh: human desmoglein-3 autoantibody binding inhibition; P32926; DSG3-coupled beads, scFv-anti-DSG3-GFP binding, flow cytometry; active compounds read low; binding (percent of control), % at 10 µM; actives 0.48% (n = 310,000); AID 588358;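 active = binding more than 3 SD below its plate's average and above zero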;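 note: hits lower antibody fragment binding to DSG3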
# Rh123 counter: mitochondrial membrane potential, counter-screen; inhibition, % at 10 µM; actives 78% (n = 5,000); AID 624504; isolated mitochondria, Rhodamine 123 fluorescence; shares compounds with MPTP block; in the data active = inhibition above about 22%;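 note: 0% = DMSO vehicle and 100% = positive control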
# MPTP swell DR: MPTP inhibition, dose response swelling confirmation; shares compounds with MPTP block; isolated mitochondria swelling, absorbance; IC50, µM; actives 58% (n = 780); in the data active = IC50 below about 20 µM
# MPTP counter DR: active in counter-screen for permeability transition pore inhibitors | shares compounds with MPTP block | isolated mitochondria counterscreen, fluorescence read-out | IC50, µM | actives 49% (n = 780) | AID 651564; in the data active = IC50 below about 80 µM
# * marks the source's active call; other numbers are inactive results; i = inactive; ? = inconclusive; / = not tested or not shown. Hits are enriched below; roughly 4.7% of the tested compounds scored in any of these assays.
SMILES,ADAM10 inh,ADAM17 inh,KLK7 zymogen act,MPTP block,rCAG binder,DSG3 Ab inh,Rh123 counter,others
CCNC(=O)CCc1nc(-c2ccc(C(C)C)cc2)no1,-5.1,-3.6,/,/,/,/,/,
COc1ccccc1C=NN=C(NN=Cc1ccccc1OC)NN=Cc1ccccc1OC,2.4,-1.0,-2.7,94.4*,14.9,121.7,97.3*,
C=CCN=C1NC(c2cccc(Cl)c2)C(C(=O)OC)=C(C)N1Cc1ccc(C(F)(F)F)cc1 (centres undefined),-2.1,-5.1,0.7,/,5.5,/,/,
COc1ccc(-c2cc(C(F)(F)F)nc(SCCC(=O)NCc3ccccc3)n2)cc1,-9.6,-7.2,-0.1,59.6*,2.7,98.4,2.1,MPTP swell DR=>100;MPTP counter DR=>80
O=S1(=O)N[C@H](Cc2ccccc2)COc2cccc(NCCO)c21,-8.8,-3.1,0.3,/,2.4,/,/,
COc1ccc(-c2nnc(SCC(=O)Nc3ncc(C(F)(F)F)cc3Cl)n2CC(C)C)cc1,-9.9,-5.6,0.4,1.2,-9.9,86.0,/,
NS(=O)(=O)c1cc2c(cc1Cl)NC(C1CC3C=CC1C3)NS2(=O)=O (centres undefined),1.4,-1.7,0.4,0.9,4.1,107.3,/,
Cn1c2c(c(=O)n(C)c1=O)C(C(F)(F)F)(C(F)(F)F)N=C(c1ccc(Cl)cc1)N2,/,/,/,99.1*,/,98.2,84.0*,
O=C(Cc1ccc([N+](=O)[O-])cc1)Nc1cccc(C(F)(F)F)c1,4.5,2.6,0.1,81.3*,1.1,84.4,81.6*,
S=C(NCCc1ccc(Cl)cc1)NC1CCCC1,3.2,2.2,0.0,52.9*,-1.7,84.4,77.8*,
CN=C1c2c(-c3ccccc3)c3cc(OC)ccc3n2CCN1C,-21.3,-10.6,0.8,67.9*,9.6,?,-4.7,MPTP swell DR=10.1*;MPTP counter DR=>80
CC(C)CNS(=O)(=O)c1cc(C(=O)N2CC(C)OC(C)C2)c(Cl)cc1Cl (centres undefined),4.2,-3.4,0.3,-0.2,-5.3,105.1,/,
O=S(=O)(Nc1cccc2[nH]ncc12)c1cccs1,-0.4,-2.8,0.5,-0.3,4.2,98.8,/,
CN1CCN(c2ccccc2NC(=O)C(Cc2ccccc2)n2cccc2)CC1 (centres undefined),-7.3,0.8,0.9,81.3*,-0.6,105.0,-12.2,MPTP swell DR=i;MPTP counter DR=>80
Cc1cc(C)c(O)c(CN(C)Cc2cc(Cl)cc(Cl)c2O)c1,-88.2,-29.3,0.3,93.7*,10.4,114.5,86.9*,
Nc1[nH]c(C(=O)c2ccccc2)c(-c2cccnc2)c1C(=O)c1ccccc1,-1.4,-4.0,0.1,/,2.3,/,/,
COC(=O)[C@]12CCCCC=C1N(Cc1ccc(OC)cc1)C(=O)[C@@H]2CC(=O)NCc1cccc(C(F)(F)F)c1,10.6,5.3,0.1,/,-0.8,/,/,
Cc1ccc(Cn2c(N)nc3ccccc32)cc1,-4.6,-1.4,-0.2,55.2*,-0.8,92.7,21.2*,
COC(=O)/C(=C\Nc1cccc(Cl)c1C)c1ncc(C(F)(F)F)cc1Cl,7.2,-4.3,-0.4,75.0*,-2.0,96.4,8.4,MPTP swell DR=19.4*;MPTP counter DR=>80
O=C(CSc1nnc(-c2ccc(O)cc2)n1Cc1ccco1)c1cccs1,3.4,-0.6,-0.1,4.1,0.6,95.4,/,
COc1ccccc1N(C)c1cc2c(c3c1ccn3C)C1CCC2O1 (centres undefined),-26.2,-7.4,-1.4,-0.5,3.0,/,/,
CCn1c(-c2ccc(C(C)(C)C)cc2)n[nH]c1=S,-1.1,-1.7,-0.5,69.4*,-2.2,101.5,15.9,MPTP swell DR=17.6*;MPTP counter DR=26.3*
CC(Sc1nnc(C2CC2)n1C1CC1)C(=O)N(C)C1(C#N)CCCCC1 (centres undefined),-2.8,-1.4,-0.1,-0.6,1.4,91.0,/,
CCN(Cc1ccccc1)S(=O)(=O)c1ccc(C(=O)N(CCCN(C)C)c2nc3cc(OC)ccc3s2)cc1,14.3,2.0,0.4,65.2*,0.2,109.4,-12.4,MPTP swell DR=i;MPTP counter DR=30.5*
O=C(NCCCl)Nc1cc([N+](=O)[O-])ccc1Cl,-3.2,-4.1,-0.4,1.4,-0.9,107.5,/,
SMILES,ADAM10 inh,ADAM17 inh,KLK7 zymogen act,MPTP block,rCAG binder,DSG3 Ab inh,Rh123 counter,others
OC(c1cc(F)cc(Cl)c1)c1ncc(-c2cccc(C(F)(F)F)c2)[nH]1 (centres undefined),16.4,4.4,0.2,37.5,-0.7,/,/,
COC(=O)c1cc2c(c3c4cc(OC)ccc4n(S(=O)(=O)c4ccc(OC)cc4)c13)C(=O)N(Cc1ccc(N(C)C)cc1)C2,-0.8,-1.9,-0.6,/,12.1,/,/,
CCCc1cc(-c2n[nH]c(C)c2-c2ccc(C(=O)OCC)o2)c(O)cc1O,-13.0,0.2,0.2,1.1,5.9,97.4,/,
O=C(COC(=O)CCNS(=O)(=O)c1cccc(C(F)(F)F)c1)NC(=O)NC1CCCCC1,6.4,1.4,-0.1,61.0*,-4.6,97.7,-10.6,MPTP swell DR=18*;MPTP counter DR=23.4*
CCc1ccc(NC(=O)C(C)OC(=O)c2cc(=O)[nH]c3ccc(S(=O)(=O)Nc4ccc(F)cc4)cc23)cc1 (centres undefined),-8.8,-2.3,0.2,3.8,8.5,94.7,/,
CCOC(=O)[C@@H]1[C@H]2COc3ccccc3[C@@H]2N2C(=O)N(c3cccc(Cl)c3)C(=O)[C@@]12C,1.4,-0.8,0.3,88.2*,0.1,103.3,100.2*,
CCOc1cc(C2C3=C(CC(C)(C)CC3=O)OC3=C2C(=O)CC(C)(C)C3)cc([N+](=O)[O-])c1O,-13.1,-8.1,-0.3,-1.6,1.4,101.8,/,
CCC(C)[C@H](NC(=O)[C@H](Cc1ccccc1)NC(=O)OC(C)(C)C)C(=O)NCc1ccccc1Br (some centres undefined),-10.2,-8.3,0.2,/,8.0,/,/,
Cc1nc2ccccc2n1C1CC(=O)N(Cc2ccccc2)C1=O (centres undefined),-7.3,-2.4,0.2,64.8*,-2.6,97.5,57.7*,
CC(C)Nc1ccc(Nc2ccnc3cc4ccccc4cc23)cc1,5.7,-0.1,2.0,68.4*,23.0,139.1,69.7*,
Cc1cccc(C)c1OCC(O)CN1CCC(CN2C(=O)c3cccc4cccc(c34)C2=O)CC1 (centres undefined),-91.7,-30.7,-3.2,62.2*,-5.5,100.9,11.2,
CSC1=Nc2ccccc2N=C(N2CCCC2)C1,-2.4,0.0,-0.3,/,1.6,/,/,
O=C1NC(=O)C(=Cc2ccc(Cl)cc2Cl)S1,-15.8,-0.1,0.0,81.0*,21.0,123.2,93.6*,
CCOC(=O)N(CC)OC(=O)Nc1ccc(Cl)cc1,11.6,-0.5,0.2,57.4*,0.9,99.6,63.4*,
Cc1ccccc1OCCCCc1c(C)n[nH]c1C,10.0,0.0,0.1,100.6*,-6.1,99.4,97.9*,
Cc1cc(/C=C2\Sc3ccccc3N2C)cc(C)[n+]1CC1CCCO1 (centres undefined),-1.3,-4.6,-0.2,74.6*,8.6,/,83.8*,

# Screening results deposited in PubChem by several laboratories.
